Unmarked numbers belong to inactive results. How the calls were made is not given here.
tested on: HIV-1 nucleocapsid protein NCp7 (binding to TG oligonucleotide); test: HIV Nucleocapsid (AID 346); conditions: HIV-1 NC / fluorescein-TGTGTGTG probe, fluorescence polarization;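 further: potency is for inhibitors that block NC binding and lower polarization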
Method in brief: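 HIV-1 NC (100 nM) binding to fluorescein-labelled ssDNA TG4xF (10 nM) in Hepes pH 7.5, 250mM NaCl, 1uM ZnCl2, TCEP and 2-mercaptoethanol; compounds pin-transferred, 1 hr room temperature, fluorescence polarization read on CCD imager.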
Potency means the concentration at half of the fitted maximal effect.

Row | SMILES | Potency [µM]
1 | COc1ccc(-c2nc3cnc(N4CCNCC4)nc3n(CCC#N)c2=O)cc1 | > 20
2 | CCNc1ncc2nc(CCc3ccccc3)c(=O)n(CCOC)c2n1 | > 20
3 | Cn1cc(-c2nc3cnc(N4CCNCC4)nc3n(-c3ccccc3)c2=O)c2ccccc21 | > 4
4 | COc1ccccc1CN1CC[C@@]2(CCCN(S(=O)(=O)c3ccccc3)C2)C1 | > 20
5 | COc1ccc(Oc2ncc3nc(-c4ccc(Cl)cc4)c(=O)n(CCC#N)c3n2)cc1 | > 20
6 | COc1cccc(-c2cncnc2Nc2ccccc2)c1 | > 20
7 | COc1ccccc1CN1CC2(CCN(S(C)(=O)=O)CC2)C1 | > 20
8 | COCCn1c(=O)cnc2cnc(OC)nc21 | > 20
9 | c1ccc(Nc2nc(-c3ccc4c(c3)OCO4)nc3ccccc23)cc1 | > 20
10 | FC(F)(F)c1ccccc1-c1cc(NCCN2CCOCC2)ncn1 | > 20
11 | Cn1cccc1C(=O)N1CCC2(CCCN(c3cccc(-c4ccccc4)c3)C2)CC1 | > 20
12 | COc1cccc(Nc2ncc3nc(C)c(=O)n(Cc4cccs4)c3n2)c1 | > 4
13 | CN(Cc1ccco1)c1nc(-c2ccoc2)nc2ccccc12 | > 20
14 | O=C(c1ccncc1)N1CCC[C@@]2(CCN(c3ccccn3)C2)C1 | > 20
15 | O=c1c(-c2ccc(Cl)cc2)nc2cncnc2n1Cc1ccccc1Cl | > 20
16 | COc1ccccc1CNc1cc(-c2ccccc2C)ncn1 | > 20
17 | O=c1c(-c2ccc(Cl)cc2)nc2cnc(N3CCOCC3)nc2n1C1CC1 | > 20
18 | CS(=O)(=O)N1CCC2(CC1)CN(Cc1ccc(C#N)cc1)C2 | > 20
19 | c1cncc(-c2cncnc2NC2CCNCC2)c1 | > 20
20 | N#Cc1ccc(CN2CCCC3(CCN(C(=O)c4cnccn4)CC3)C2)cc1 | > 20

Row | SMILES | Potency [µM]
21 | O=C(c1cc(C(F)(F)F)cc(C(F)(F)F)c1)N1CCC[C@@]2(CCN(c3ccccc3)C2)C1 | > 20
22 | COc1ccccc1CN1CC2(CCN(C(=O)c3cnccn3)CC2)C1 | > 20
23 | COCC(=O)N1CCC[C@@]2(CCN(c3ccncc3)C2)C1 | > 20
24 | COc1ccc(NC(=O)N2CC3(CCN(C(=O)c4csnn4)CC3)C2)cc1 | > 20
25 | CN(C)c1ccc(-c2cc(N(C)Cc3ccco3)ncn2)cc1 | > 20
26 | COC(=O)N1CCC[C@@]2(CCN(C(=O)Nc3ccc(OC)cc3)C2)C1 | > 20
27 | Cn1c(=O)c(CCc2ccccc2)nc2cnc(Oc3ccccc3)nc21 | > 20
28 | COCCn1c(=O)c(-c2ccccc2)nc2cnc(N(C)C)nc21 | > 20
29 | COc1ccc(NC(=O)N2CC3(CCN(C(=O)c4ccncc4)CC3)C2)cc1 | > 20
30 | N#Cc1cccc(-c2nccc(-n3ccnc3)n2)c1 | > 20
31 | O=S(=O)(c1ccccc1)N1CCC2(CCCN(Cc3nccs3)C2)CC1 | > 20
32 | COc1ccccc1CN1CCCC2(CCN(C(=O)c3cccn3C)CC2)C1 | > 20
33 | CN1CCN(c2ncc3ncc(=O)n(CCC#N)c3n2)CC1 | > 20
34 | CN(C)c1ncc2nc(-c3ccccc3)c(=O)n(C)c2n1 | > 20
35 | Cc1noc(C)c1C(=O)N1CCC2(CC1)CN(c1ccccc1)C2 | > 20
36 | COCC(=O)N1CCC2(CCN(Cc3ccccc3OC)CC2)CC1 | > 20
37 | Cc1noc(C)c1-c1cc(NCc2ccccc2)ncn1 | > 20
38 | N#CCCn1c(=O)c(CCc2ccccc2)nc2cnc(Oc3ccccc3)nc21 | > 20
39 | COc1ccc(C(=O)N2CCC[C@@]3(CCN(C(=O)Nc4cccc(F)c4)C3)C2)cc1 | > 20
40 | CN(C)Cc1ccccc1-c1cc(NCc2cccs2)ncn1 | > 20
